Source: publication PMC10726135, “HNF4α isoforms regulate the circadian balance between carbohydrate and lipid metabolism in the liver”
Whole data set: some 18,000 sequences, median “log2 normalized intensity” near 0.36, cut for the highest 2% near 7.3. This is one part of a sample in which the highest values are shown more often than they occur.

target: T1, HNF4alpha8 (COS-7 nuclear extract) (Homo sapiens, UniProt P41235-5 1-452); assay: protein-binding microarray; COS-7 nuclear extract on double-stranded Agilent 4x180k PBM; binding buffer, salt, pH and temperature not given in the material; high values mean tight binding; conditions: chain copies: 2; label: 3' end of strand 1 on the slide; dsDNA, one strand shown
T1 sequence: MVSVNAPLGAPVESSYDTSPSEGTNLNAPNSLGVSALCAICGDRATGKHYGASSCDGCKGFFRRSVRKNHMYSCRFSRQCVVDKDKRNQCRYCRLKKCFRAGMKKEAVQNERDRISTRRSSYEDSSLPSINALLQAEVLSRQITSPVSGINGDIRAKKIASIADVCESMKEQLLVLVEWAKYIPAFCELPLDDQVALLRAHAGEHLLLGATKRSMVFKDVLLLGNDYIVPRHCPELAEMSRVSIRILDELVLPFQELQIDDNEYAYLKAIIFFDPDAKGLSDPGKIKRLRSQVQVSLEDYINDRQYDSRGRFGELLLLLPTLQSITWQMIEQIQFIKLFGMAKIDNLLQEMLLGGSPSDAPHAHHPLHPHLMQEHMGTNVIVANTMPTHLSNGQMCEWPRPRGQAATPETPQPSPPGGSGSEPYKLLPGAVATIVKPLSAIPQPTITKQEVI
Method in brief: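 Double-stranded oligonucleotides of ~60 nt, representing ~44,000 test sequences in quadruplicate, made up a custom Agilent SurePrint G3 4x180k array. Nuclear extracts from COS-7 cells transiently transfected by CaPO4 with a human HNF4α isoform expression vector were applied, and bound HNF4α was imaged at 2-µm resolution on an Agilent G2565CA scanner. Binding signal refers to the background-corrected, normalized gProcessedSignal output of Agilent software.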

First: ACATGACCTTTGTCCGTTCCTGCCTGGAGCGCCTAGGGAGATTAGAGTATCGGTCGA
Second: TTCGGTGCTGACCTTTGTTCACATTTGTGCGCCTAGGGAGATTAGAGTATCGGTCGA
The binding signal of the first is lower: 5.37 log2 normalized intensity for the first, 5.96 log2 normalized intensity for the second.

First: ATGAGATACCCATTCACATGACCTTTGTCCGCCTAGGGAGATTAGAGTATCGGTCGA
Second: CATTCACATGACCTTTGTCCGTTCCTGCCTGCCTAGGGAGATTAGAGTATCGGTCGA
The binding signal of the first is higher: 8.96 log2 normalized intensity for the first, 6.63 log2 normalized intensity for the second.

Compared with “ATACCCATTCACATGACCTTTGTCCGTTCCGCCTAGGGAGATTAGAGTATCGGTCGA”, “CTGGGATGAGATACCCATTCACATGACCTTGCCTAGGGAGATTAGAGTATCGGTCGA” is lower in binding signal: 7.49 log2 normalized intensity for the first, 3.92 log2 normalized intensity for the second.

First: CTGATGAATAGAAAGAGGTCAATGTACTTAGCCTAGGGAGATTAGAGTATCGGTCGA
Second: TATGTTAATGGCAGAATCAAAGGTCAAAATGCCTAGGGAGATTAGAGTATCGGTCGA
The binding signal of the first is lower: 2.94 log2 normalized intensity for the first, 5.17 log2 normalized intensity for the second.

Compared with “TTCATTGCACTTTGCCCTCTCTTCAGCACCGCCTAGGGAGATTAGAGTATCGGTCGA”, “ATAATTCAGTTTCATTGCACTTTGCCCTCTGCCTAGGGAGATTAGAGTATCGGTCGA” is higher in binding signal: 6.34 log2 normalized intensity for the first, 9.39 log2 normalized intensity for the second.

Going from “ACTGCCATTGATAATTCAGTTTCATTGCACGCCTAGGGAGATTAGAGTATCGGTCGA” to “TCAGTTTCATTGCACTTTGCCCTCTCTTCAGCCTAGGGAGATTAGAGTATCGGTCGA”, the binding signal rises from -0.131 log2 normalized intensity to 7.35 log2 normalized intensity.

First: CATTGATAATTCAGTTTCATTGCACTTTGCGCCTAGGGAGATTAGAGTATCGGTCGA
Second: TGCACTTTGCCCTCTCTTCAGCACCTTTTAGCCTAGGGAGATTAGAGTATCGGTCGA
The binding signal of the first is lower: 4.62 log2 normalized intensity for the first, 5.26 log2 normalized intensity for the second.

Going from “GGTCTGTTTGTGAAACAGTGGGCAATATGAGCCTAGGGAGATTAGAGTATCGGTCGA” to “AACCTAGCCCCCTTTCCCTTATCTTTGTTAGCCTAGGGAGATTAGAGTATCGGTCGA”, the binding signal rises from 1.18 log2 normalized intensity to 2.54 log2 normalized intensity.

Going from “GGACAAAGTTCGTGGAAAGTGGAAGAATGGGCCTAGGGAGATTAGAGTATCGGTCGA” to “CATGAAGCTTCCCCTTTAACCAATATTAGCGCCTAGGGAGATTAGAGTATCGGTCGA”, the binding signal falls from 0.952 log2 normalized intensity to 0.107 log2 normalized intensity.

Going from “AACACTATCTTCTTTCAGTGTTGACCTTTGGCCTAGGGAGATTAGAGTATCGGTCGA” to “TCTTGGAATGTTGAACCTTTCTTTGTCTTTGCCTAGGGAGATTAGAGTATCGGTCGA”, the binding signal falls from 7.46 log2 normalized intensity to 2.31 log2 normalized intensity.

Going from “AGGAGTGTCTTTCTCCTTGAACACAGTGTTGCCTAGGGAGATTAGAGTATCGGTCGA” to “TATCCAATAAAACACTATCTTCTTTCAGTGGCCTAGGGAGATTAGAGTATCGGTCGA”, the binding signal falls from 1.24 log2 normalized intensity to 0.405 log2 normalized intensity.

Compared with “AACCTTCATCTCTCTTTGTTGACATCTGCTGCCTAGGGAGATTAGAGTATCGGTCGA”, “GAATGTTGAACCTTTCTTTGTCTTTGCAATGCCTAGGGAGATTAGAGTATCGGTCGA” is higher in binding signal: -0.0144 log2 normalized intensity for the first, 1.98 log2 normalized intensity for the second.

Compared with “TCTTTCAGTGTTGACCTTTGAACATTTCTTGCCTAGGGAGATTAGAGTATCGGTCGA”, “TATCTTCTTTCAGTGTTGACCTTTGAACATGCCTAGGGAGATTAGAGTATCGGTCGA” is higher in binding signal: 8.97 log2 normalized intensity for the first, 9.23 log2 normalized intensity for the second.

Going from “CATGCTCTTGGAATGTTGAACCTTTCTTTGGCCTAGGGAGATTAGAGTATCGGTCGA” to “TTACCATATTTACTTATGGTTTGACCCTGCGCCTAGGGAGATTAGAGTATCGGTCGA”, the binding signal rises from 3.19 log2 normalized intensity to 5.23 log2 normalized intensity.

First: AATTCCTTTCAAACTGTATTGCTCAATGTCGCCTAGGGAGATTAGAGTATCGGTCGA
Second: GAGTTGGAGAAGAGCAAAGATCATCTGGTGGCCTAGGGAGATTAGAGTATCGGTCGA
The binding signal of the first is lower: 0.181 log2 normalized intensity for the first, 1.45 log2 normalized intensity for the second.

Going from “CAAAAGTTCAAACTTTATTTGATGATGAAGGCCTAGGGAGATTAGAGTATCGGTCGA” to “AATGCGCAGAATTTCTTTTAATGTGTGCTTGCCTAGGGAGATTAGAGTATCGGTCGA”, the binding signal falls from 0.503 log2 normalized intensity to 0.136 log2 normalized intensity.

Compared with “TTAATACTTTGGAACTCAGTTAATGTACAGGCCTAGGGAGATTAGAGTATCGGTCGA”, “CTTAGCAGTGGGAGACAGGCATTAACCCTTGCCTAGGGAGATTAGAGTATCGGTCGA” is higher in binding signal: 1.59 log2 normalized intensity for the first, 1.74 log2 normalized intensity for the second.

Going from “GAGACAACTGCAACAGGAGGACCTCTGGATGCCTAGGGAGATTAGAGTATCGGTCGA” to “AACTGTACTTTGGACTGGGGACCTGGTCTGGCCTAGGGAGATTAGAGTATCGGTCGA”, the binding signal rises from -0.854 log2 normalized intensity to 4.79 log2 normalized intensity.

First: CTGGTTCTGCAAGGCAACTGACCTTTGGATGCCTAGGGAGATTAGAGTATCGGTCGA
Second: TCTGCAAGGCAACTGACCTTTGGATCTGGGGCCTAGGGAGATTAGAGTATCGGTCGA
The binding signal of the first is higher: 8.71 log2 normalized intensity for the first, 8.01 log2 normalized intensity for the second.

Compared with “CTTGGGGGAGGAGGGCAACCTTTGAACTGGGCCTAGGGAGATTAGAGTATCGGTCGA”, “TTCTTCTGGTTCTGCAAGGCAACTGACCTTGCCTAGGGAGATTAGAGTATCGGTCGA” is lower in binding signal: 6.02 log2 normalized intensity for the first, 4.13 log2 normalized intensity for the second.

Going from “TTTATGACCTTTGACTGCAGAAGATAAGAAGCCTAGGGAGATTAGAGTATCGGTCGA” to “TGATAAAGGGGGCAAAGGGCATGGGCAGCTGCCTAGGGAGATTAGAGTATCGGTCGA”, the binding signal falls from 4.5 log2 normalized intensity to 4.41 log2 normalized intensity.

Compared with “GGAGTGACCCTGGGAGCAAAGGTCAAGAGTGCCTAGGGAGATTAGAGTATCGGTCGA”, “GGTGTAAGCTCTGGAGTCCAAAGGTCAGCAGCCTAGGGAGATTAGAGTATCGGTCGA” is higher in binding signal: 7.55 log2 normalized intensity for the first, 8.69 log2 normalized intensity for the second.

Going from “AAGGTCAGCAAGCCTGGAGTTCTGATGTTCGCCTAGGGAGATTAGAGTATCGGTCGA” to “CTGGAGTCCAAAGGTCAGCAAGCCTGGAGTGCCTAGGGAGATTAGAGTATCGGTCGA”, the binding signal rises from 0.91 log2 normalized intensity to 7.44 log2 normalized intensity.

Compared with “CCACTGGTGTAAGCTCTGGAGTCCAAAGGTGCCTAGGGAGATTAGAGTATCGGTCGA”, “GTCCAAAGGTCAGCAAGCCTGGAGTTCTGAGCCTAGGGAGATTAGAGTATCGGTCGA” is higher in binding signal: 4.54 log2 normalized intensity for the first, 5.05 log2 normalized intensity for the second.

First: TGGGAGCAAAGGTCAAGAGTTTTAAAGTATGCCTAGGGAGATTAGAGTATCGGTCGA
Second: ATCCACCCATCCAAAGGTCAGCAATCTCAAGCCTAGGGAGATTAGAGTATCGGTCGA
The binding signal of the first is higher: 5.47 log2 normalized intensity for the first, 3.45 log2 normalized intensity for the second.

Compared with “GGAGACCACTGGTGTAAGCTCTGGAGTCCAGCCTAGGGAGATTAGAGTATCGGTCGA”, “TGTTTGCCTCTCAGCTCATTCAAAGTCCAAGCCTAGGGAGATTAGAGTATCGGTCGA” is higher in binding signal: 1.64 log2 normalized intensity for the first, 4.2 log2 normalized intensity for the second.

Going from “AAGCTCTGGAGTCCAAAGGTCAGCAAGCCTGCCTAGGGAGATTAGAGTATCGGTCGA” to “TTAGGAGGATGACAAAGAGCAAGTGACCCTGCCTAGGGAGATTAGAGTATCGGTCGA”, the binding signal falls from 8.14 log2 normalized intensity to 4.46 log2 normalized intensity.
